Hits are enriched below; roughly 14% of the tested compounds scored in any of these assays.
Shiga toxin inh: inhibitors of Shiga toxin in Vero cells; Vero cells, Shiga toxin protein synthesis inhibition reporter; inhibition, % at 38.7 µM; 9.2% of 290,000 active; AID 2315; in the data active means inhibition mostly above about 28%, no sharp cut-off; inactive means mostly below about 43%
NS1 inh: blocks influenza NS1 protein function; Potency, µM (highest dose often 46.1 µM); AID 2326; 0.4% of 270,000 active; calls by dose curve; further: actives are rising curves; nearly all actives have a fitted effect of over 50% in size
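S. cerevisiae expressing influenza A NS1, grown in glucose, washed, then diluted 1:100 into pH 6.0 -URA galactose medium with 23 nl compound. Growth recovery read as OD600; NS1-free strain serves as control.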
Cycloheximide cs: counter-screen hit for Shiga toxin inhibitors, cycloheximide. max response, %. cell reporter, cycloheximide protein synthesis inhibition counterscreen. 12% of 300,000 active; in the data active means max response mostly above about 13%, no sharp cut-off; inactive means mostly below about 14%; further: read at 38.3 µM for the half of the compounds with a filed dose
Giardia FBPA inh: Giardia lamblia aldolase inhibition; purified Giardia FBPA; Potency, µM (top dose mostly 59.6 µM), most hits filed as inhibitors; 0.71% of 290,000 active; further: nearly all actives have a fitted effect of over 55% in size
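40 nM FBPA preincubated 10 min at RT with compound (up to 57.5 uM final), then substrate plus GAPDH/TPI/NAD/arsenate coupling and diaphorase/resazurin added. Fluorescence read after 20 min at RT, 525/598 nm.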
LmPK inh: LmPK (Leishmania mexicana) enzyme inhibition | purified LmPK, Kinase-Glo ATP luminescence, 1 h | Q27686 | 0.37% of 290,000 active | Potency, µM (top dose mostly 57.5 µM), hits mostly inhibitors
Target sequence (Q27686 whole entry, looked up): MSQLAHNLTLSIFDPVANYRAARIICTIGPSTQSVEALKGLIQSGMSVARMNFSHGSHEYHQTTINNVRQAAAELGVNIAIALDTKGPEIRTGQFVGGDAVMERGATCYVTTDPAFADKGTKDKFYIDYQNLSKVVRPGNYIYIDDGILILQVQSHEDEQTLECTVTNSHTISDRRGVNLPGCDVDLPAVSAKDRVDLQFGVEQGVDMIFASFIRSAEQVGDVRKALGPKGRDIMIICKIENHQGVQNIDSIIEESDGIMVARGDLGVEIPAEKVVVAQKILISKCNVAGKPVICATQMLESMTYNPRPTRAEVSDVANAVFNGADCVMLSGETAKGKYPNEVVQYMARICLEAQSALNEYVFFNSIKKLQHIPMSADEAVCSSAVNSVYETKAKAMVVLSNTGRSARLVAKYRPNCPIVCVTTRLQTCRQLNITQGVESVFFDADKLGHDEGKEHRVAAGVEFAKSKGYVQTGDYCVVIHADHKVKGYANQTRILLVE
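Purified LmPK (0.1 nM) with 0.5 mM PEP and 0.1 mM ADP in imidazole buffer pH 7.2 with MgCl2/KCl, 1 h at room temperature. ATP formed was read by luciferase luminescence and normalized to no-enzyme and uninhibited controls.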
Of the large screens only hits and unclear results are named; the others gave an inactive call. Unless noted, the call rests on the fitted dose curve; in most records, active means well fitted curve in the direction sought with a large enough effect; inconclusive means small, poorly fitted or top-dose-only effect, or another doubt; inactive means no such curve, though single readings can be large; an effect the other way counts as inactive or inconclusive.

O=c1c(-c2ccccc2)nc2cnc(Nc3ccccc3)nc2n1Cc1cccs1	none (no result: Shiga toxin inh, NS1 inh, Cycloheximide cs, LmPK inh)
Nc1c(OCC(=O)O)ccc2cc(S(=O)(=O)O)ccc12	none (no result: Shiga toxin inh, Cycloheximide cs, Giardia FBPA inh, LmPK inh)
CCC(=O)Nc1ccc(-c2nnc(-c3ccccc3)o2)cc1	Cycloheximide cs 18
O=C(CCc1ccccc1)NNC(=O)c1ccc(NC(=O)c2ccccc2)cc1	none
COc1ccc2nc(NC(=O)c3cccs3)sc2c1	Shiga toxin inh 77, Cycloheximide cs 44, LmPK inh 13µM
COc1ccccc1CNC(=O)CSC1=NCCS1	Cycloheximide cs 19
O=C(Nc1ccc(Cl)cc1)N1CCC(c2ccccc2)C1 (configuration not stated)	Shiga toxin inh 116.3, Cycloheximide cs 41.8 (no result: NS1 inh)
Cc1c(NC(=O)Nc2cccc(C#N)c2)c(=O)n(-c2ccccc2)n1C	none
COc1ccc(NC(=O)Cc2nnc(SCC(=O)c3ccc(F)cc3)n2C)cc1	none
COc1ccc2cc(C(C)C(=O)N3CCC(C(N)=O)CC3)ccc2c1 (configuration not stated)	none
CCOc1ccc(S(=O)(=O)Nc2cccc(-c3ccc(N4CCCCCC4)nn3)c2)cc1	Shiga toxin inh 41, Cycloheximide cs 25 (no result: Giardia FBPA inh)
O=C(Nc1ccc(N2CCOCC2)c(Cl)c1)c1cccnc1	Shiga toxin inh 53, Cycloheximide cs 26
COC(=O)C(=Cc1ccc(-c2ccsc2C(=O)OC)o1)C(=O)OC	Shiga toxin inh 44.8, Cycloheximide cs 38.0
COc1ccc([C@H]2OCC3C2CO[C@@H]3c2ccc(OC)c(OC)c2)cc1OC (some centres not stated)	none (no result: NS1 inh, LmPK inh)
O=C(OCC(=O)N1CCOCC1)c1ccc(F)cc1Cl	Shiga toxin inh 51.0, Cycloheximide cs 35.4
COc1ccc(CCN(C)C(=O)c2cc(-c3ccccc3)nc3ccc(C)cc23)cc1OC	Shiga toxin inh 65 (no result: Giardia FBPA inh)
Cn1nnc2cc(NC(=O)Nc3cccc(Cl)c3)ccc21	Shiga toxin inh 51.9, Cycloheximide cs 37.5
O=C(NCc1cn2ccccc2n1)c1ccco1	Cycloheximide cs 24.7
CN(CCNC(=O)c1ccc(CS(=O)(=O)c2c(Cl)cccc2Cl)o1)CCc1ccccc1	none
C(=C\c1nnc2c3ccccc3ncn12)/c1ccccc1	Shiga toxin inh 61, Cycloheximide cs 51
CN1CCN(c2ncc3nc(CCc4ccccc4)c(=O)n(C4CC4)c3n2)CC1	none (no result: Shiga toxin inh, NS1 inh, Cycloheximide cs, LmPK inh)
Cc1noc(C(=O)Nc2cccc(Cl)c2)c1Cl	Shiga toxin inh 60, Cycloheximide cs 33
O=C(Nc1ccc(Cl)cc1)Nn1cnc2ccccc2c1=O	Shiga toxin inh 47.8, Cycloheximide cs 24.2
CCCCC(=O)Nc1nnc(/C=C/c2ccc(OC)cc2)s1	none
COC(=O)N1CCC2(CC1)CN(C(=O)Nc1ccc(OC)cc1)C2	none (no result: Shiga toxin inh, NS1 inh, Cycloheximide cs, LmPK inh)
CSc1ccc(NC(=O)c2cccnc2)cc1C#N	Shiga toxin inh 51 (no result: NS1 inh)
Cc1c(/C(O)=C2\C(=O)C(=O)N(CCN(C)C)C2c2ccccc2)cnn1-c1ccccc1 (configuration not stated)	Shiga toxin inh 111, Cycloheximide cs 50
OCCCNc1nc(-c2ccc(Cl)cc2)nnc1-c1ccccc1	Cycloheximide cs 19.6
O=C1c2ccccc2N[C@H](c2cc(Cl)cc(Cl)c2O)N1CCc1ccccn1	none (no result: Shiga toxin inh, Cycloheximide cs, Giardia FBPA inh, LmPK inh)
CCc1ccccc1NC(=O)CN1CCN(CC(=O)Nc2cc(C)ccc2OC)CC1	none
CC(C)CCN1CCc2nc(COc3ccccc3)c3c(c2C1)COC(C)C3 (configuration not stated)	none (no result: Shiga toxin inh, NS1 inh, Cycloheximide cs, LmPK inh)
COc1ccc([N+](=O)[O-])cc1NC(=S)Nc1ccccc1	none
Cc1ccc(S(=O)(=O)N2CCN(C(=O)CC(C)C)CC2)cc1	Shiga toxin inh 81, Cycloheximide cs 32
Cc1ccccc1C(=O)NC(=S)Nc1ccccc1C(=O)O	none
COC(=O)C1C(C)OC(=O)NC1c1ccccc1 (configuration not stated)	none (no result: Shiga toxin inh, NS1 inh, Cycloheximide cs, LmPK inh)
COc1ccc(OC)c(Cc2nnc(CCC(=O)N3CCCCC3c3nccs3)o2)c1 (configuration not stated)	Shiga toxin inh 87, Cycloheximide cs 43
CC(=O)Nc1ccc(/C=C(\C#N)C(=O)NC2CCCCC2)cc1	none
CS(=O)(=O)N1N=C(c2ccc(Cl)cc2)CC1c1cccs1 (configuration not stated)	Cycloheximide cs 35
COCC(=O)N1CCC2(CCCN(Cc3ccccc3)C2)CC1	none (no result: Shiga toxin inh, NS1 inh, Cycloheximide cs, LmPK inh)
COc1ccccc1NC(=O)Cc1coc2cc(C)ccc12	Cycloheximide cs 24
CCOC(=O)c1cc2sccc2n1CC(=O)Nc1ccc2c(c1)OCCO2	Cycloheximide cs 17.8
COc1cccc(NC(=S)Nc2cccc3ccccc23)c1	Shiga toxin inh 109.8, NS1 inh inconclusive, Cycloheximide cs 84.6, Giardia FBPA inh inconclusive
Cc1cccc(NC(=S)N(CCCN2CCOCC2)C(C)c2cc3ccccc3o2)c1C (configuration not stated)	none (no result: NS1 inh)
Cc1cc2nc(CS)[nH]c2cc1C	Cycloheximide cs 17, Giardia FBPA inh inconclusive, LmPK inh inconclusive
COc1cc(OC)c(OC)cc1/C=C1/Cc2ccccc2C1=O	none
O=C(COc1nsnc1N1CCOCC1)Nc1ccc(Br)cc1	none
N=c1n(CCN2CCCCC2)c2ccccc2n1CC(=O)c1ccc(Cl)c(Cl)c1	Giardia FBPA inh inconclusive
Cc1cc2ccc(=O)oc2cc1OC[C@@H](O)C(C)(C)O	none (no result: Shiga toxin inh, NS1 inh, Cycloheximide cs, LmPK inh)
COC(=O)N1CCC2(CCCN(Cc3ccccc3)C2)CC1	none (no result: Shiga toxin inh, NS1 inh, Cycloheximide cs, LmPK inh)
CC1=C/C(=C(\c2cc(C)c(O)c(Br)c2)c2ccccc2S(=O)(=O)O)C=C(Br)C1=O	Giardia FBPA inh inconclusive, LmPK inh 7.9µM
Cc1ccc(-n2ccn(CC(=O)NCCc3ccccc3)c(=O)c2=O)cc1C	Cycloheximide cs 33
O=C(/C=C/c1ccccc1)NCCSCc1ccccc1	Shiga toxin inh 44
COc1ccc(C)cc1NC(=O)c1cc(S(=O)(=O)N2CCOCC2)cn1C	none
CCN(C(=O)CCNC(=O)Cn1cnc2ccccc2c1=O)c1ccccc1F	none
COc1ccc(NC(=O)c2ccccc2SC)c(OC)c1	none
O=C(CC(=O)N/N=C/c1c(Cl)cccc1Cl)NCc1cccnc1	none (no result: Giardia FBPA inh)
Cc1c2cnn(CC(=O)O)c(=O)c2c(C)n1Cc1ccccc1	none
Fc1ccc(/C=N/N2CCN(Cc3ccccc3)CC2)cc1	Shiga toxin inh 62, Cycloheximide cs 20
COc1ccccc1NC(=O)CSc1nnc(-c2ccncc2)o1	LmPK inh inconclusive
CNC(=O)c1ccc2snnc2c1	none
O=c1cnc2cnc(Oc3cccc(Cl)c3)nc2n1C[C@H]1CCCO1	none (no result: Shiga toxin inh, NS1 inh, Cycloheximide cs, LmPK inh)
O=C(OCc1ccc(Br)cc1)c1cccnc1Cl	Cycloheximide cs 27 (no result: Giardia FBPA inh)
COc1cc2nncc(SCc3ccc(Cl)c(Cl)c3)c2cc1OC	none (no result: Shiga toxin inh, Cycloheximide cs, Giardia FBPA inh, LmPK inh)
N=C1[C@@H](O)[C@]2(I)c3ccccc3N3C(=N)[C@H](O)[C@@H]4c5ccccc5N1[C@@H]4[C@@H]32	none (no result: Shiga toxin inh, Cycloheximide cs, Giardia FBPA inh, LmPK inh)
